For 14 compounds, inhibition results are on record in ChEMBL document CHEMBL3433997, “St. Jude Leishmania screening dataset” (2016).

The target in this assay is Solute carrier family 2, facilitated glucose transporter member 1 (Homo sapiens) (UniProt P11166). Description: ST_JUDE_LEISH: Cytotoxicity at 2uM final concentration against transgenic Leishmania Mexicana promastigotes LmGLUT1 that are glucose transport deficient and complemented with the human glucose transporter GLUT1. Activity is measured by DNA content using SYBR green in vitro. The assay is classed as functional.
Solute carrier family 2, facilitated glucose transporter member 1 (Homo sapiens), sequence (P11166 whole entry): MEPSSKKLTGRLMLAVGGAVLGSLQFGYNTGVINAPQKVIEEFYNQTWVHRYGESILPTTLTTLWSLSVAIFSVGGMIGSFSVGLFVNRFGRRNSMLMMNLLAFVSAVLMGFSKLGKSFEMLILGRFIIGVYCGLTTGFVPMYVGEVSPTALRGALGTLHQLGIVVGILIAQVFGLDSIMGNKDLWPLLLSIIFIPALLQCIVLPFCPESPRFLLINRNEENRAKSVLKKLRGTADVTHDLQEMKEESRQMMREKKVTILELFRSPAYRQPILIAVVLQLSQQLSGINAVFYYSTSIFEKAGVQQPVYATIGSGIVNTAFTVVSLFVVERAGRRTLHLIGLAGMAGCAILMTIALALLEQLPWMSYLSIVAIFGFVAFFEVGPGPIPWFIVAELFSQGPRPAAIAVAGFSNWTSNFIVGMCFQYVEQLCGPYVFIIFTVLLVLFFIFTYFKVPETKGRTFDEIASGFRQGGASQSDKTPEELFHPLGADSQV
As to `ON=C1CCc2cc(-c3cc(-c4ccc(OC5CCNCC5)cc4)oc3-c3ccncc3)ccc21`, the inhibition (as a rule, the change of the read-out against control, counted positive when it falls) amounted to 1.43%. Under `COc1ccc(CC(=O)NC(CCCN2CCC(c3ccccc3)CC2)c2ccc(Cl)c(Cl)c2)cc1OC` (centres undefined) stands 1.29%. The value for `COc1ccc(-c2nc(NC(=O)Cc3ccc4c(c3)OCCO4)sc2C)cc1` was 3.71%; that for `Cc1ccc2[nH]ncc2c1N(CC1CCCCC1)c1ccnc(Nc2ccc(OCC(O)CN3CC=CCC3)cc2)n1` (centres undefined) was 2.37%. Under `COc1ccc(NC(=O)CCNc2cc(C)nc(NCCc3ccc(F)cc3)n2)cc1` stands -0.52%; under `CC(C)(CNCc1ccccc1)c1nc(-c2ccc(Cl)c(O)c2)c(-c2ccncc2)[nH]1`, 4.28%; under `CCN1CCc2c1cc(C(=O)N[C@@H](Cc1ccccc1)[C@H](O)CNC(C)(C)c1cccc(C(F)(F)F)c1)cc2N1CCCCS1(=O)=O`, 5.34%. On to `Cc1ccc2nc(C)n(C3CCN(C(=O)C4(c5ccccc5)CC4)CC3)c2c1`, for which the inhibition was 5.47%. As for `CN(C)C(=O)CC(=O)NCc1cccc(Cl)c1`, the inhibition was 6.99%. Under `O=C(NCc1cccc(F)c1)Nc1cccc(-c2cccc(-c3nc4cc(C(F)(F)F)ccc4[nH]3)c2)c1` stands 0.12%; under `CC(C)(C)N1CCC(N(Cc2ccc(-c3ccc(C(F)(F)F)cc3)cc2)C(=O)Cn2c(CCc3cccc(F)c3F)cc(=O)c3ccccc32)CC1`, 1.29%; under `COc1ccc(-c2cnc3ccc(NCCCO)nn23)cc1OC`, -0.63%. For `CC(=O)Nc1nc(C(=O)Nc2cccc(-c3ccc(-c4nc5cc(F)ccc5[nH]4)cc3)c2)cs1`, the inhibition amounted to 2.38%.

`COCCOc1nc(N)nc2ncc(Cc3cc(OC)ccc3OC)c(C)c12`: the inhibition came out at 0.79%.
